Whole data set: some 3,200 compounds, median “TSA(with NAD+) / Primary screening (TSA) / delta Tm (K)” near -0.04, cut for the highest 2% near 0.37. What follows is part of a selection rich in the highest values, with near analogues and random picks from the rest.
molecular target: NAD-dependent deacetylase Sirtuin 1 (human, UniProt Q96EB6); assay: primary screen, delta tm; set-up: single well (n = 1, as 'the same TSA'); conditions: 10 µM
Experimental: A total of 3,192 compounds extracted from the proposed lists were first screened by thermal shift assay (TSA), which determined a melting temperature shift (ΔTm) of Sirtuin 1 upon the addition of a test compound at a concentration of 10 µM (n = 1) with primary hit criteria of ΔTm > 0.45 K or ΔTm < −1.5 K. Primary hits (48 compounds) were retested in the same assay at three concentrations (5, 10, 20 µM, n = 4) for hit confirmation and for dose-dependency check. Secondary hits (41 compounds) were checked their selectivity for Sirtuin 1 based on counterscreening on unrelated protein targets (bovine carbonic anhydrase (CA) and recombinant SH2 domain of hABL1 kinase (ABL1)) at three different concentrations (5, 10, 20 µM, n = 4), which yielded 38 hit compounds, hereafter referred to as TSA hits. The TSA screening above was conducted in the absence of NAD+. As noted, the structure of Sirtuin 1 is different in the presence of NAD+ and substrate. The chemical profile of TSA hits found from the different conditions could be different. […] As a result, 39 TSA hits were found.

Chain of NAD-dependent deacetylase Sirtuin 1 (Q96EB6 2-747 limits assumed): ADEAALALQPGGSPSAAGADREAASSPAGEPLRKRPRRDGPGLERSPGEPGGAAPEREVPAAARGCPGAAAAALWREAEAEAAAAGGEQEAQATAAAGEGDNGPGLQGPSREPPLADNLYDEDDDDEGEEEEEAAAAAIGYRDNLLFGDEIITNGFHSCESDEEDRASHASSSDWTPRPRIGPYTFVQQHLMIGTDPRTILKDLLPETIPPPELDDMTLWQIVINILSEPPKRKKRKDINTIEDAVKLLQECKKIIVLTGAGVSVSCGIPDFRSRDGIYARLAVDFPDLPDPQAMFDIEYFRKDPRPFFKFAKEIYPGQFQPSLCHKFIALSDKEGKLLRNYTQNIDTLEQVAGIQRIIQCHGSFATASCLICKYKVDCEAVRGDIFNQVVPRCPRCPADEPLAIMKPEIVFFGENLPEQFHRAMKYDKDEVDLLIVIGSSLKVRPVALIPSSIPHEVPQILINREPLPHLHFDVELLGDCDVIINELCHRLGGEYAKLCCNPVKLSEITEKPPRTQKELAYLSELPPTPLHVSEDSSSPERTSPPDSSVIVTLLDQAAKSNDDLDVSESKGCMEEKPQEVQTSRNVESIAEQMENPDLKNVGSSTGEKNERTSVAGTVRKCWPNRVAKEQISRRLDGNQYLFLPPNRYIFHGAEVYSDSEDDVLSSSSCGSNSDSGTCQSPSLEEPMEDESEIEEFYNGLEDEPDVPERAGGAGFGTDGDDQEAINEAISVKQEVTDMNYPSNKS

Row | Compound | TSA(with NAD+) / Primary screening (TSA) / delta Tm (K)
1 | O=C(Nc1cccc(S(=O)(=O)N2CCOCC2)c1)c1ccccc1Cc1ccccc1 | -0.09
2 | COc1cc(C=C(C(=O)NCC2CCCO2)C(=O)NCC2CCCO2)ccc1OCC(=O)Nc1ccc(C)cc1 (stereo not drawn) | -0.15
3 | COc1ccccc1NS(=O)(=O)c1ccc(NC(=O)CNC(=O)C23CC4CC(CC(C4)C2)C3)cc1 | 0.08
4 | CC(=C/c1ccccc1)/C=N/NC(=O)c1cc(-c2ccc(C)cc2)n[nH]1 | 1.11
5 | COC(=O)/C=C1/NC(=O)CS1 | -0.13
6 | NC1=Nc2nc3ccccc3n2C(c2ccc(-c3ccc(C(=O)O)cc3)o2)N1 (stereo not drawn) | 1.27
7 | NC(=O)COC(=O)c1ccc(OCC(=O)Nc2cccc(C(F)(F)F)c2)cc1 | 0.23
8 | Cc1ccccc1CC(=O)Nc1ccc(N2CCN(Cc3ccccc3)CC2)cc1 | 0.09
9 | COc1ccc(N(C)S(=O)(=O)c2cccc(C(=O)Nc3cccc4ccccc34)c2)cc1 | -0.09
10 | Cc1cc(F)ccc1N1CCCC(Nc2ccc3nnnn3n2)C1 (stereo not drawn) | 0.68
11 | COc1ccc(N2C(=O)/C(=C/NNC(=O)C34CC5CC(CC(C5)C3)C4)c3ccccc3C2=O)cc1 | 0.18
12 | Cc1sc2nc(-c3cccnc3)nc(N3CCC(C(N)=O)CC3)c2c1C | -0.01
13 | COc1ccc(N(C)S(=O)(=O)c2cccc(C(=O)Nc3ccc4c(C)cc(=O)oc4c3)c2)cc1 | -0.09
14 | O=C(Nc1cccc(S(=O)(=O)N2CCOCC2)c1)c1cn(-c2ccccc2)nc1-c1ccccc1 | 0.12
15 | Cc1nc(-c2ccc(CCNC(=O)c3ccc(NC(=O)c4cccs4)cc3)s2)cs1 | 0.58
16 | CC(=O)Nc1ccc(NC(=O)c2cccc(C(N)=O)c2)cc1C | -0.12
17 | O=C1NC(=S)NC(=O)C1=Cc1cc2ccccc2[nH]c1=O | -0.09
18 | CN(Cc1nc(-c2cccnc2)no1)Cc1c[nH]nc1-c1cccnc1 | -0.01
19 | Cc1sc2nc(-c3cccs3)nc(N3CCC(C(N)=O)CC3)c2c1C | 0.53
20 | O=C(NO)c1cccc(C(F)(F)F)c1 | -0.19
21 | COc1ccc(N(C)S(=O)(=O)c2cccc(C(=O)Nc3ccc(OC)c(OC)c3)c2)cc1 | -0.04
22 | NC(=O)c1csc(C(=O)NCCc2cc(F)cc3c2OCOC3)c1 | -0.03

Row | Compound | TSA(with NAD+) / Primary screening (TSA) / delta Tm (K)
23 | Cc1ccc(N(C)S(=O)(=O)c2cccc(C(=O)Nc3nc4ccccc4[nH]3)c2)cc1 | -0.06
24 | CN(c1ccccc1)S(=O)(=O)c1cccc(C(=O)Nc2ccccc2-c2nc3ccccc3[nH]2)c1 | 0.38
25 | O=C(COC(=O)C1=COCCO1)Nc1cccc2c1C(=O)c1ccccc1C2=O | 0.01
26 | NC(=O)C1CCN(c2nc(-c3cccnc3)nc3sc4c(c23)CCCC4)CC1 | 0.48
27 | Cc1ccc(C(C)(C)C)cc1S(=O)(=O)Nc1cccc(C(=O)NNC(=O)c2cccc(S(=O)(=O)Nc3cccc(C(F)(F)F)c3)c2)c1 | 0.65
28 | Cn1cc(C(=O)O)c(-c2cccnc2)n1 | 0.06
29 | Cc1nc(N2CCC(C(N)=O)CC2)c2c3c(sc2n1)CCCC3 | 0.57
30 | COc1ccc(CNCc2c[nH]nc2-c2ccc(C)cc2)cc1OC | -0.13
31 | Cc1ccc(N(C)S(=O)(=O)c2cccc(C(=O)Nc3ccncc3)c2)cc1 | -0.15
32 | CNC(=O)CCNc1ccc2nnc(C(F)(F)F)n2n1 | 0.08
33 | CCn1nnc2cc(C(=O)N3CCN(C(c4ccc(F)cc4)c4ccc(F)cc4)CC3)ccc21 | -0.22
34 | CN(c1ccccc1)S(=O)(=O)c1ccc(C(=O)NNC(=O)C23CC4CC(CC(C4)C2)C3)cc1 | 0.08
35 | CNc1cc(C)nc2c(-c3ccccc3)c(C(F)(F)F)nn12 | -0.12
36 | O=C1NC(=S)N/C1=C\c1ccccc1OCc1ccc(C(=O)O)cc1 | 0.23
37 | O=C(CSc1nnc(NCC2CCCO2)s1)Nc1nc(-c2cc(F)ccc2F)cs1 (stereo not drawn) | 0.01
38 | O=c1[nH]cnc2c(Cl)cc(Cl)cc12 | -0.16
39 | Cc1ccc(N(C)S(=O)(=O)c2cccc(C(=O)Nc3ccccc3C(F)(F)F)c2)cc1 | -0.09
40 | O=C(O)c1cnc2c(c1)c(=O)[nH]c(=O)n2Cc1ccccc1 | -0.13
41 | COC(=O)C[C@H](N)C(=O)O | 0.02
42 | Cc1nc(N2CCC(C(N)=O)CC2)c2c3c(sc2n1)CCCCC3 | 0.66
43 | CCSC1CCC(NC(=O)Cc2cnc3ccccc3c2)C1 (stereo not drawn) | -0.11
44 | Cc1nc(-c2ccc(CCNC(=O)c3ccc(NC(N)=O)cc3)s2)cs1 | 0.08

Row | Compound | TSA(with NAD+) / Primary screening (TSA) / delta Tm (K)
45 | Cn1cc(CCC(=O)NCC(=O)O)c2ccccc21 | -0.16
46 | O=C(CC12CC3CC(CC(C3)C1)C2)NCC(=O)Nc1ccc(Sc2nc3ccccc3[nH]2)cc1 | 0.23
47 | NS(=O)(=O)c1ccc(C(=O)Nc2ccc3c(c2)-c2ccccc2C3)cc1 | 0.68
48 | Cc1cc(NN)n2nc(C(F)(F)F)c(-c3ccc(Cl)cc3)c2n1 | 0.37
49 | CC(CNCCS(=O)(=O)C(C)(C)C)c1ccccc1 (stereo not drawn) | -0.03
50 | O=C(CCc1nc2ccccc2c(=O)[nH]1)Nc1ccc(N2CCN(Cc3ccccc3)CC2)cc1 | 0.03
51 | Cc1nc(N2CCN(c3ncccc3C(N)=O)CC2)c2c3c(sc2n1)CCC3 | 0.02
52 | O=C(C1=C(O)C(=O)N(CCCN2CCOCC2)C1c1cccc([N+](=O)[O-])c1)c1ccc(F)cc1 (stereo not drawn) | 0.06
53 | Cc1noc(C(C)N2CCN(Cc3cccc(C(N)=O)c3)CC2)n1 (stereo not drawn) | -0.03
54 | O=C1/C(=C/NNC(=O)C23CC4CC(CC(C4)C2)C3)c2ccccc2C(=O)N1Cc1ccccc1 | 0.56
55 | O=C(COC(=O)c1cccc(NS(=O)(=O)/C=C/c2ccccc2)c1)NC12CC3CC(CC(C3)C1)C2 | -0.01
56 | CCCCOc1cc(C2NC(N)=Nc3nc4ccccc4n32)ccc1OC (stereo not drawn) | -0.22
57 | O=c1c2ccccc2ncn1CC(O)c1cccc(F)c1 (stereo not drawn) | -0.19
58 | CN(CCC#N)C(=O)C(C)(C)c1ccccc1 | -0.08
59 | Cn1c(=O)c2ccccc2n2c(COC(=O)Cn3nc(-c4ccc(F)cc4)oc3=O)nnc12 | -0.03
60 | NC1=C(c2nc3ccccc3[nH]2)C(=O)CN1c1ccc(CC(=O)O)cc1 | -0.03
61 | CC(C)c1ccc(C(NC(=O)c2cccc(C(N)=O)c2)c2cccs2)cc1 (stereo not drawn) | -0.05
62 | O=C(NC(=S)Nc1ccc(-c2nc3ccccc3[nH]2)cc1)C12CC3CC(CC(C3)C1)C2 | 0.43
63 | COC(=O)c1ccc2[nH]c3c(c2c1)CN(S(C)(=O)=O)CC3 | 0.16
64 | c1ccc(-c2[nH]c3c(ccc4ccccc43)c2-c2ccccc2)cc1 | 0.29
65 | NCCCC(N)C(=O)O (stereo not drawn) | -0.08
66 | CN(C)c1ccc(S(N)(=O)=O)cc1N | -0.04

Row | Compound | TSA(with NAD+) / Primary screening (TSA) / delta Tm (K)
67 | COc1ccccc1C1C(C(=O)/C=C/c2ccco2)=C(O)C(=O)N1CCCN1CCOCC1 (stereo not drawn) | -0.18
68 | COc1ccnc(C(=O)NCC(C)(C)N2CCC(N(C)C)CC2)c1 | -0.14
69 | CNS(=O)(=O)c1ccc(CCC(=O)Nc2ccccc2Cc2ccccc2)cc1 | 0.07
70 | O=S(=O)(c1ccc(C(F)(F)F)cc1)N1CCNCC1 | 0.03
71 | CC(OC(=O)c1cc2c(s1)CCCC2)C(=O)Nc1ccc(C(N)=O)cc1 (stereo not drawn) | 0.01
72 | CC(C)C(NC(=O)CCCn1c(=O)oc2cc([N+](=O)[O-])ccc21)c1nnc2ccccn12 (stereo not drawn) | -0.11
73 | CN(c1ccccc1)S(=O)(=O)c1cccc(NC(=O)CNc2cccc3ccccc23)c1 | 0.41
74 | COc1ccc(-c2cc(NC(=O)Cc3n[nH]c(=O)c4ccccc34)ccc2OC(F)F)cc1 | 0.07
75 | CN(C)Cc1ccc(C(=O)Nc2cccc(C(=O)NC3CC3)c2)cc1 | 0.01
76 | CCNC(=O)NCc1ccc(NC(=O)Cc2cn(CC)c3ccccc23)cc1 | 0.09
77 | Cc1ccc(-c2cc(C(=O)OC(C)C(=O)Nc3cccc([N+](=O)[O-])c3)[nH]n2)cc1 (stereo not drawn) | 0.25
78 | CN(c1ccccc1)S(=O)(=O)c1cccc(NC(=O)COC(=O)C23CC4CC(CC(C4)C2)C3)c1 | 0.13
79 | COC(=O)c1cc(-c2csc(NC(=O)c3cccc(NC(=O)c4cnoc4C)c3)n2)c[nH]1 | 0.67
80 | O=C(COc1ccccc1C(=O)Nc1ccc(S(=O)(=O)Nc2nccs2)cc1)Nc1cccc(C(F)(F)F)c1 | 0.82
81 | C[C@@H](N)CCO | -0.05
82 | O=C1CCCCC(C(=O)Nc2ccc(-c3nc4ccccc4[nH]3)cc2)N1 (stereo not drawn) | 0.16
83 | O=C(CC12CC3CC(CC(C3)C1)C2)NN/C=C1/C(=O)N(Cc2ccccc2)C(=O)c2ccccc21 | 0.19
84 | Cc1ccc(OCc2nc3ccccc3n2Cc2ccccc2)cc1 | -0.21
85 | COc1ccc(C(=O)NCCc2ccc(-c3csc(C)n3)s2)cc1 | -0.09
86 | COc1ccc(CN2C(=O)/C(=C/NNC(=O)CC34CC5CC(CC(C5)C3)C4)c3ccccc3C2=O)cc1 | 0.06
87 | O=C1/C(=C/c2ccccc2OC(F)F)Oc2cc(O)ccc21 | 0.15

Source: publication PMC6925144, “A prospective compound screening contest identified broader inhibitors for Sirtuin 1” (Scientific Reports, 2019)
